Test results as given in PubChem BioAssay.

Test: calcein-AM signal in unstimulated myeloma cells – cell-based, calcein-AM fluorescence, 48 h, PK04 Diversity Set, profiling panel (AID 1166);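 also: cells grown under basal conditions without added stimulus; test concentration not given here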
Conditions: RPMI8226 myeloma viability, higher = more signal

Structure (SMILES)	z-score
COC(=O)[C@@]1(Cc2ccc(F)cc2)[C@H]2c3cc(C(=O)N(C)C)n(CCc4ccc(O)c(O)c4)c3C[C@H]2CN1C(=O)c1ccccc1	-0.238
CCOC(=O)C1=CC[C@@H](c2ccc(OC)cc2)N(S(=O)(=O)c2ccc(C)cc2)[C@H]1c1ccc(C)cc1	0.583
[N-]=[N+]=NCc1ccccc1[C@@H]1OC(c2ccc(OCCCO)cc2)=N[C@]1(Cc1ccccc1N=[N+]=[N-])C(=O)O	-3.36
COC(=O)[C@@]1(Cc2ccccc2)[C@H]2c3cc(C(=O)N(C)C)n(CCSC(=N)N)c3C[C@H]2CN1C(=O)c1ccccc1	-1.07
Cc1ccc(S[C@]2(C(=O)NC(C)C)CC(=O)N(C3CCCCC3)[C@@H]2c2ccc(CO)cc2I)cc1	-2.68
COC(=O)C(CC#Cc1ccc2c(c1)[C@]1(C(=O)N2)[C@H](C(=O)N2CCc3cc(OC)c(OC)cc3C2)[C@H]2C(=O)O[C@H](c3ccccc3)[C@H](c3ccccc3)N2[C@@H]1c1ccccc1OCCO)C(=O)OC	0.546
C=CC[C@@]12N=C(c3ccc(OCCCO)cc3)O[C@@H]1c1ccccc1N(CCC)C2=O	-3.66
CCC(CC)C(O)C1C=CC2C(=O)N(c3ccccc3)C(=O)C2N1Nc1ccccc1F (stereo unspecified)	0.523
C=C(COC)/C(=C/C[C@H](OC(C)=O)c1ccccc1OCCO)c1cc(C(=O)OC)ccc1OC	-1.74
CN(C)CCCC[C@@H]1NC(=O)[C@@H]2C[C@H](C(=O)NCCCCCN)[C@H](c3cccc(OCCO)c3)N2C1=O	0.891
COC(=O)C[C@H]1O[C@@]2(C[C@@H]1[Si](C)(C)C)C(=O)N(C)c1ccccc12	-0.356
NC(=O)N1C(=O)C2C(C1=O)C1C=C(CCCO)C2C(C2CC2)N1Cc1sc2ccccc2c1Cl (stereo unspecified)	-0.868
CCOC(=O)C1=CCC(c2cc3ccccc3[nH]2)N(CCN2CC(C(=O)OCC)=CCC2c2cc3ccccc3[nH]2)C1 (stereo unspecified)	-0.54
COCC(=C=CC[C@H](O)c1ccccc1OCCO)C[C@H](O)COCc1ccccc1	-0.311
COc1ccc([Si](C)(C)[C@@H]2[C@@H](CC(=O)N3CCC[C@H]3CO)O[C@]3(C(=O)N(Cc4ccc(N5CCOC5=O)cc4)c4ccccc43)[C@H]2C)cc1	-4.54
C=C(CCCC)C(=O)CC[C@H](OC(=O)c1ccccc1-c1ccccc1C(=O)O)c1ccc(OCCO)cc1	-3.37
COC(=O)[C@@]1(Cc2ccc(F)cc2)[C@H]2c3cc(C(=O)N4CCCC4)n(Cc4ccccn4)c3C[C@H]2CN1C(=O)c1ccccc1	-2
O=C1NC(=O)C2C1C=CC(C(O)c1ccc([N+](=O)[O-])cc1)N2Nc1ccccn1 (stereo unspecified)	-1.07

Structure (SMILES)	z-score
CCCC#C[Si](O[C@H](CC)c1cn(Cc2ccccc2)nn1)(C(C)C)C(C)C	-0.439
COCCCNC(=O)[C@@]1(CCC(=O)OC(C)(C)C)COC(c2ccc(OCCCO)cc2)=N1	-0.24
C=C(CCCC)/C(=C/C[C@H](OC(C)=O)c1cccc(OCCO)c1)c1cnc2ccccc2c1	-1.26
CN(C)C(=O)[C@]1(Cc2ccccc2)N=C(c2ccc(OCCCO)cc2)O[C@@H]1c1ccccc1CN=[N+]=[N-]	-1.65
Cc1ccc(S[C@]2(C(=O)NCc3ccccc3)CC(=O)N(Cc3ccccc3C(F)(F)F)[C@@H]2c2ccc(CO)cc2)cc1	1.36
CCCN1C(=O)[C@]2(CCC(=O)OC(C)(C)C)N=C(c3ccc(OCCCO)cc3)O[C@@H]2c2ccccc21	-4.37
C[N+](C)(C)CCCC[C@@H]1NC(=O)[C@H]2C[C@@H](C(=O)NCCCCCNC(=O)CS)[C@@H](c3cccc(OCCO)c3)N2C1=O	0.37
CO[C@H]1O[C@H](CO)[C@@H](OC(=O)Nc2ccccc2-c2ccccc2)[C@H](OC(=O)Nc2ccccc2)[C@H]1OC(=O)Nc1ccccc1	-3.36
CC(C)=C1C(=O)C(c2ccccc2)=C2CN3C(=O)N(CCc4ccccc4)C(=O)[C@]3(C)[C@H]21	-3.46
C[C@]1(C(=O)O)c2ccccc2C(=O)N(Cc2cc(F)cc(C(F)(F)F)c2)[C@H]1c1ccc(CO)cc1	0.792
CN(C)CCCNC(=O)[C@@]1(Cc2ccccc2I)c2ccccc2C(=O)N(C2CCCCC2)[C@H]1c1ccc(CO)cc1	-4.34
C#CCN1[C@@H](Cc2ccccc2)C(=O)O[C@H](Cc2ccccc2)[C@@H]1/C=C/C1CC1	-2.16
CCCc1cc2c(n1CCc1ccc(Cl)cc1)C(C)C1CN(C(=O)c3ccccc3)C(C)(C(=O)OC)C21 (stereo unspecified)	-4.74
CN1C(=O)[C@@H]2[C@@H](CC(COc3ccccc3)=C3[C@@H](CCc4ccccc4)OB(O)C[C@@H]32)C1=O	-0.802
CC(C)(C)OC(=O)CC[C@]1(C(=O)NCC(O)CO)N=C(c2ccc(OCCCO)cc2)O[C@H]1c1ccccc1N=[N+]=[N-] (stereo partly specified)	-0.198
COc1ccc([Si](C)(C)[C@H]2[C@H](CC(=O)N3CCC[C@H]3CO)O[C@@]3(C(=O)N(Cc4ccc(N5CCCCC5=O)cc4)c4ccccc43)[C@@H]2C)cc1	-3.5
C=CCOC(=O)[C@H]1[C@@H]2C(=O)O[C@@H](c3ccccc3)[C@@H](c3ccccc3)N2[C@@H](c2ccc(OCCOC(=O)[C@@H]3C[C@@H]4C(=O)N[C@@H](CCCC[N+](C)(C)C)C(=O)N4[C@@H]3c3ccc(O)cc3)cc2)[C@]12C(=O)Nc1ccc(I)cc12	-1.43
O=C(NCc1ccc(F)cc1)[C@H]1C[C@H]2C(=O)N3CCC[C@H]3C(=O)N2[C@H]1c1ccc(O)cc1	-0.625
